KB-3-1 cytotox = KB-3-1 parental cell cytotoxicity | KB-3-1 viability, CellTiter-Glo ATP luminescence, 72 h | Potency, µM (titrated, usually from 46.1 µM), usual class: cytotoxic | hit rate 1.4% among 400,000 | AID 1347075; further: on the % scale 0 is the no-effect control and ±100 the full control effect; nearly all actives have a fitted effect of over 60% in size
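Here the drug-naive KB-3-1 line serves as comparator for MDR sub-line selectivity; cells received compound titrations, 72 h at 37 °C, then CellTiter-Glo readout.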
ATXN2 expr inh = inhibitors of ATXN2 expression; Potency, µM (top dose mostly 57 µM), for inactives: top-dose activity change, negative = inhibition, usual class: inhibitors; AID 1745845; HEK-293 ATXN2-luciferase reporter, luminescence, 24 h; hit rate 0.72% among 360,000; further: on the % scale 0 is the no-effect control and ±100 the full control effect; nearly all actives have a fitted effect of over 55% in size
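ATXN2-luciferase reporter cells (luciferase flanked by upstream and downstream ATXN2 gene portions) were treated 24 h at 37 °C with compounds at up to 57 uM. SteadyGlo luminescence gave expression; GF-AFC fluorescence gave viability.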
KB-V1 cytotox = kills drug-selected multidrug resistant KB-V1 cells; KB-V1 MDR cells viability, CellTiter-Glo, 72 h; Potency, µM (titrated, usually from 46.1 µM), most hits filed as cytotoxic; AID 1347076; hit rate 3.4% among 400,000; further: on the % scale 0 is the no-effect control and ±100 the full control effect; nearly all actives have a fitted effect of over 60% in size
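Readout: CellTiter-Glo luminescence, 10 min after addition. Cells: KB-V1 MDR subline, 72 h at 37 degrees C with compound. Analysis: corrected, normalized data fitted to concentration-effect curves.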
TGFb inhibitor = inhibitors of TGF-b signaling; HepG2 CAGA-GFP TGF-b/SMAD3 reporter, GFP fluorescence, 18 h; TGF-beta stimulated, 500 pg/mL final; Potency, µM (top dose mostly 46.1 µM), for the others: top-dose activity, negative = inhibition, usual class: inhibitors; hit rate 1.2% among 410,000; further: on the % scale 0 is the no-effect control and ±100 the full control effect; nearly all actives have a fitted effect of over 65% in size
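TGF-beta reporter screen: HEPG2 CAGA-GFP, 1% FBS, 500 pg/mL TGF-beta final, 18 h; per-cell GFP summed per well; curves fitted and categorized by class.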
ATXN viability = viability counter-screen for ATXN expression inhibitors | S2 cells (HEK-293 line with an ATXN2-luciferase reporter) viability, CellTiter-Fluor protease fluorescence, 24 h | Potency, µM (series often up to 56.7 µM), actives largely listed as cytotoxic | hit rate 0.49% among 400,000 | AID 651635; further: nearly all actives have a fitted effect of over 40% in size
HepG2 tox = HepG2 cytotoxicity, counter-screen for TGF-b inhibitors. HepG2 CAGA-GFP viability, ATP luminescence, 18 h. Potency, µM (series often up to 46.1 µM), for inactives: top-dose activity change, negative = cytotoxicity, usual class: cytotoxic. hit rate 0.76% among 410,000. AID 588856
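HepG2 CAGA-GFP cells (1000/well, DMEM with 1% FBS) received compound, then TGF-beta at 500 pg/mL final, and were incubated 18 hours at 37 degrees C. Viability was read by CellTiter-Glo luminescence. Media-only wells were set as complete cell-killing and DMSO as no toxicity.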
* hit, by the source's call; i = inactive; u = inconclusive; x = not tested or not shown; ! = a repeat was not active. Only some compounds are listed: those with a hit (about 5.9% of all), similar ones and a draw of the others. The call rests on the fitted dose curve; in most records, active means well fitted curve in the direction sought with a large enough effect; inconclusive means small, poorly fitted or top-dose-only effect, or another doubt; inactive means no such curve, though single readings can be large; an effect the other way counts as inactive or inconclusive. Potency means the concentration at half of the fitted maximal effect.

SMILES	KB-3-1 cytotox	ATXN2 expr inh	KB-V1 cytotox	TGFb inhibitor	ATXN viability	HepG2 tox
COc1cc(C2C(=O)N(C3CCCC3)CC(=O)N2Cc2ccco2)ccc1OC(C)C (stereo not given)	i	1%	3.7µM*	-2%	i	-7%
CC(=O)NC(c1ccc(Cl)cc1)c1ccc2cccnc2c1O (stereo not given)	i	x	u	u	u	-18%
COc1ccc(CCNC(=O)c2cccc([N+](=O)[O-])c2)cc1OC	i	-10%	i	-3%	i	2%
CCCc1nc2cc(C)c(Br)c(C)n2c1CC1CCCCC1	16µM*	-15%	i	x	i	x
CC1CCN(S(=O)(=O)c2cn(CC(=O)N3CC(C)CC(C)C3)c(=O)c3ccccc23)CC1 (stereo not given)	i	-13%	1.3µM*	-4%	i	-33%
CCC(C(=O)N1CCN(c2ccccc2)CC1)n1nc(C)n2c(cc3sccc32)c1=O (stereo not given)	18µM*	x	u	u	x	-21%
O=C(NCC(c1cccnc1)N1CCN(c2ccccc2)CC1)C1CCCCC1 (stereo not given)	i	-1%	21µM*	-13%	i	-3%
Cc1ccc(-n2nnnc2SCc2nnc(-c3ccccc3Br)o2)cc1	i	17%	16µM*	-3%	i	-9%
Nc1[nH]c(C(=O)c2ccccc2)c(-c2ccc(F)cc2)c1C(=O)NCc1ccccc1	i	15%	i	x	i	x
CCN(c1ccccc1)S(=O)(=O)c1ccc(OC)c(NC(=O)Cn2cnc3c2c(=O)n(C)c(=O)n3C)c1	i	27%	i	2.8µM*	i	21%
Cc1cc(NC(=O)CSc2nc(-c3cccs3)cc(C(F)(F)F)n2)no1	1.6µM*	-20%	1µM*	u	i	-9%
COc1cc(C(=O)Nc2cccc(-c3nnc(-c4ccco4)o3)c2)ccc1OC(C)=O	i	13%	21µM*	2%	i	2%
Cc1cccc(CNC(=O)c2cnn(-c3nccc(-c4cccs4)n3)c2C2CC2)n1	x	x	x	x	i	x
CCOc1ccc(CNS(=O)(=O)c2cc3c(cc2C)NC(=O)CO3)cc1OC	i	x	i	0%	x	-15%
CCc1ccc2nc3nc(C)cc(C)c3c(N)c2c1	i	u	21µM*	13µM*	x	-42%
CCc1ccc(/C=C/C(=O)c2ccc(S(=O)(=O)N(C)C)cc2)cc1	i	0%	21µM*	u	i	-3%
COc1cccc(C(C(=O)NC2CCCC2)N(C(=O)c2ccco2)c2ccccc2F)c1OC (stereo not given)	i	1%	u	-7%	i	-8%
O=C(COc1cccc2c1CCN(Cc1ccc(Br)cc1)C2=O)N1CCOCC1	u	-35%	4.1µM*	-27%	i	-3%
C#CCSc1nc(Cc2ccc(Cl)cc2)nc2ccccc12	i	3%	16µM*	19%	i	-5%
O=C1C=C(c2ccccc2)CC(c2cccs2)C1n1cnc([N+](=O)[O-])c1 (stereo not given)	i	-5%	i	8%	i	2%
CCN1CCN(CCNC(=O)c2ccc(/C=C3/Sc4ccccc4N(Cc4ccccc4C)C3=O)cc2)CC1	u	u	i	18µM*	u	-94%
CCOc1cc(N2CCOCC2)c(OCC)cc1NC(=O)Cc1ccc(OC)c(OC)c1	u	-7%	5.8µM*	-23%	i	-9%
Cc1ccc(NC(=O)Cn2nc(C)c([N+](=O)[O-])c2C)cc1C	i	-5%	i	3%	u	-2%
COc1ccc(C(=O)CCC(=O)Nc2ccc(C)c(Cl)c2)cc1	i	4%	i	-2%	i	4%
N#Cc1cnn2c(N)c(-c3ccc(Cl)cc3)cnc12	u	0%	4.1µM*	-22%	i	10%
SMILES	KB-3-1 cytotox	ATXN2 expr inh	KB-V1 cytotox	TGFb inhibitor	ATXN viability	HepG2 tox
CN(C)N=Nc1nc[nH]c1C(N)=O	i	u	u	-9%	i	-16%
COc1ccc(C(=O)c2nccc3cc(OC)c(OC)cc23)cc1OC	i	-17%	16µM*	-4%	u	-25%
Cc1ccc(S(=O)(=O)N2CCN(CC(O)CN3CCOCC3)CC2)cc1 (stereo not given)	i	-5%	i	-4%	i	0%
CCCCCOC(=O)Nc1nc(=O)n([C@@H]2O[C@H](C)[C@@H](O)C2O)cc1F (stereo not given in full)	x	-10%	x	x	x	x
Cc1cc(C)c(S(=O)(=O)c2ccccc2)c(Cl)n1	i	-1%	i	19%	i	4%
Cc1ccccc1NC(=O)c1c(NC(=O)c2ccccc2)sc2c1CCC2	i	15%	i	1%	i	-1%
COCCn1c(=S)[nH]c2cc(C(=O)N3CCN(Cc4ccc5c(c4)OCO5)CC3)ccc2c1=O	4.1µM*	-36%	2.6µM*	16%	i	-34%
C=C1CCN(C(CC(C)C)C(=O)NCc2ccc(OC)cc2)S(=O)(=O)c2ccccc21 (stereo not given)	x	x	x	-16%	x	-10%
CC(=O)Nc1ccc(-c2ccnc3c2CC(C(=O)Nc2cccc(C(F)(F)F)c2)O3)cc1 (stereo not given)	u	u	23µM*	u	u	1%
O=C(CCNS(=O)(=O)c1ccccc1F)N1CCN(S(=O)(=O)c2cccc(F)c2)CC1	i	5%	i	-12%	i	-21%
CCn1cc(CN2CCN(C)C(CCO)C2)c2ccccc21 (stereo not given)	i	-17%	i	4%	i	-6%
O=[N+]([O-])c1cccc(S(=O)(=O)N2CCN(c3nc(-c4ccccc4)nc4ccccc34)CC2)c1	u	x	i	1%	x	3%
Cc1nc(CSc2nnc(Nc3cccc(C)c3C)s2)cs1	i	5%	18µM*	3%	i	0%
